Screening data deposited in PubChem by Sanford-Burnham Center for Chemical Genomics.
Only some compounds are listed: those with a hit (about 1.4% of all), similar ones and a draw of the others.
FAS-TE inh: blocks the thioesterase domain of human fatty acid synthase | P49327 | recombinant FAS-TE, OMFH fluorogenic substrate, fluorescence endpoint | inhibition, % at 15 µM | 360,000 tested, 0.67% active | AID 602261;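 active means compounds whose normalised, plate-corrected inhibition of enzyme fluorescence in the single-dose primary screen is 50% or more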;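 further: 0% = DMSO with enzyme and 100% = substrate without enzyme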
GC-A act: GC-A (human) enzyme activation; P16066; HEK293 GC-A cells, cGMP TR-FRET, EC30 ANP; 0% at EC30 ANP, 100% saturating ANP; activation, % at 10 µM; 370,000 tested, 0.14% active; AID 1671463; in the data active means activation above about 40%
APOBEC3G inh: APOBEC3G (human) deaminase inhibition | 330,000 tested, 0.28% active | Q9HC16 | inhibition, % at 20 µM | recombinant A3G, ssDNA deamination FAM/TAMRA fluorescence;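 active means inhibition of at least 40% at 20 µM, with no more than 30% in the related APOBEC3A deaminase screen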;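 further: plate controls were DMSO wells with A3G for no effect and wells lacking A3G enzyme for full effect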
NPR2 activator: GC-B (human) receptor activation. P20594. HEK293-GC-B cells, CNP EC30, cGMP TR-FRET; 0% at EC30 CNP, 100% saturating CNP. activation, % at 10 µM. 370,000 tested, 0.11% active. AID 1920062;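 active means activation at 10 µM reaching about 35% in either raw or pattern-adjusted values, limit read from the data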
A3A deaminase: blocks human APOBEC3A ssDNA deamination | inhibition, % at 20 µM | 330,000 tested, 0.41% active | AID 493011 | recombinant A3A, FAM/TAMRA ssDNA deamination fluorescence;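 active means at least 40% inhibition at 20 µM here, with at most 30% in a related deaminase screen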;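 further: plate controls were A3A with DMSO for no effect and wells lacking A3A enzyme for full effect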
APOBEC3A confirm: APOBEC3A (human) deaminase inhibition, confirmed | inhibition, % at 20 µM | recombinant A3A, ssDNA deaminase UDG fluorescence assay | shares compounds with A3A deaminase | 1,400 tested, 63% active;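 active means inhibition reaching a set limit, 80% of the first screen's cutoff, at 20 µM in any replicate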;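 further: plate controls were DMSO wells with A3A for no effect and wells lacking A3A enzyme for full effect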
UDG A3A counter: inhibits UDG, flagging false APOBEC3A inhibitors. shares compounds with A3A deaminase. UDG counterscreen, FAM/TAMRA uracil oligo fluorescence. inhibition, % at 20 µM. 1,000 tested, under 10 active. AID 504714; call rule not given here
APOBEC3G confirm: APOBEC3G (human) deaminase inhibition, confirmed; inhibition, % at 20 µM; shares compounds with APOBEC3G inh; 890 tested, 72% active; recombinant A3G ssDNA deaminase, UDG/FAM-TAMRA fluorescence;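 active means inhibition reaching a set limit in any replicate at 20 µM, the limit being 80% of the first screen's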
UDG A3G counter: inhibits E. coli UDG, flagging false APOBEC3G inhibitors; AID 504715; inhibition, % at 20 µM; shares compounds with APOBEC3G inh; 710 tested, under 10 active; UDG counterscreen, FAM/TAMRA oligo fluorescence;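 active means compounds giving 40% or more inhibition at 20 µM in any one of the three replicates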;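 further: plate controls were DMSO wells with UDG and oligo for no effect and DMSO wells lacking both for full effect; inhibitors lower the FAM signal released by uracil excision and alkaline cleavage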
* hit, by the source's call; nt = not tested or not shown.

SMILES | FAS-TE inh | GC-A act | APOBEC3G inh | NPR2 activator | A3A deaminase | APOBEC3A confirm | UDG A3A counter | others
N=c1c2c(ccn1Cc1ccccc1)Oc1ccc3ccccc3c1C2c1ccccc1 (stereo not drawn) | nt | -21 | nt | -8 | nt | nt | nt
CC(=O)Nc1ccc(NC(=O)C(C)OC(=O)c2cccc(S(=O)(=O)N3CCCC3)c2)cc1 (stereo not drawn) | -5 | 3 | 16 | 2 | 42* | 6 | nt
CCOC(=O)c1c(NC(=O)c2ccccc2Cl)sc2c1CCc1ccccc1-2 | 40 | -4 | 57* | 0 | -1 | nt | nt | APOBEC3G confirm=75*;UDG A3G counter=-3
O=C(Nc1ccc2c(c1)OCO2)NC1CCN(S(=O)(=O)c2ccc(F)cc2)CC1 | nt | -1 | nt | 0 | nt | nt | nt
COc1ccc(NC(C)=[N+](C)CCNS(=O)(=O)c2ccc(Cl)cc2)cc1Cl | -4 | -8 | 14 | -8 | 62* | 69* | 1
C(=N\Nc1nncc2ccccc12)/c1cccnc1 | nt | 0 | nt | 0 | nt | nt | nt
CSCC[C@H](NC(=O)c1ccc(Cl)c(S(=O)(=O)N2CCCC2)c1)c1nc2ccccc2[nH]1 | 4 | -5 | 11 | -3 | 45* | 54* | 2
NC(=O)C1CCN(c2ncc(Br)s2)CC1 | nt | 3 | nt | 0 | nt | nt | nt
COc1ccc(-c2nc(=S)[nH][nH]2)cc1 | -7 | 0 | 62* | -1 | -3 | nt | nt | APOBEC3G confirm=95*;UDG A3G counter=-4
CCOc1ccc(NC(=O)C2CCCN2C(=O)Oc2ccccc2)cc1 (stereo not drawn) | -4 | -1 | 20 | 1 | 73* | 78* | -2
CCN1CCCCC(NC(C)=O)C1=O (stereo not drawn) | nt | 3 | nt | 4 | nt | nt | nt
CCCCCCCCNS(=O)(=O)/C=C/c1ccc(OC)cc1CNC(=O)OC(C)(C)C | nt | -5 | nt | -7 | nt | nt | nt
CC[n+]1c(/C=C/N(C)c2ccccc2)n(-c2ccccc2)c2ccc(-c3nc4ccccc4s3)cc21 | -9 | nt | 5 | nt | 61* | 48* | nt
COc1cccc(CNC(=O)[C@H]2CCCN2C(=O)[C@H]2CCCN2C(=O)c2ccccc2)c1 | nt | 5 | nt | 6 | nt | nt | nt
COc1cccc(CO[C@H]2C=C[C@@H](c3ccccc3)O[C@@H]2CO)c1 | nt | 3 | nt | 6 | nt | nt | nt
COc1cccc(N(C(=O)CCl)C(C(=O)NCCc2ccccc2)c2cccs2)c1 (stereo not drawn) | 48 | -5 | nt | -9 | nt | nt | nt
CCc1n[nH]c(=S)n1/N=C/c1ccc(N(CC)CC)cc1 | 2 | 1 | 47* | -4 | -7 | nt | nt | APOBEC3G confirm=48*;UDG A3G counter=1
C[n+]1ccc(/C=C/c2ccc(Br)cc2)cc1 | -6 | 9 | 22 | -12 | 51* | 82* | -34
CCOC(=O)N1CCN(c2ccc(C(=O)c3cccc(F)c3)cc2)CC1 | 13 | nt | -1 | nt | 45* | -7 | -2
COc1cccc(CNC(=O)Cn2c(-c3ccccc3)cc(C(C)=O)c2C)c1OC | nt | 0 | nt | -5 | nt | nt | nt
CCNc1ccc(S(=O)(=O)N(C)C)cc1[N+](=O)[O-] | -12 | 3 | 21 | 4 | 67* | 54* | nt
COc1ccc(O)c(C(=O)C2c3ccccc3C(=O)N2c2ccc(C)cc2)c1 (stereo not drawn) | 16 | -1 | 75* | -4 | -1 | nt | nt | APOBEC3G confirm=88*;UDG A3G counter=-5
C[N+]1(CCCOC(=O)C2(c3ccccc3)CCCC2)CCOCC1 | -4 | 2 | 28 | 1 | 85* | 69* | -3
NC(=O)C[n+]1cccc(C(=O)Nc2ccccc2)c1 | -3 | 1 | 19 | -1 | 76* | 78* | -1
CC(=O)N1CCC(C(=O)N2CCN(S(=O)(=O)c3ccc(F)cc3)CC2)CC1 | -5 | 0 | 0 | 1 | 0 | nt | nt
SMILES | FAS-TE inh | GC-A act | APOBEC3G inh | NPR2 activator | A3A deaminase | APOBEC3A confirm | UDG A3A counter | others
COc1ccc(/C=C/S(=O)(=O)NCC(C)C)c(CNC(=O)OC(C)(C)C)c1 | nt | -4 | nt | 2 | nt | nt | nt
COC(=O)C1CCC(CNC(=O)C(Cc2ccc3c(c2)OCO3)NC(C)=O)CC1 (stereo not drawn) | nt | 0 | nt | 1 | nt | nt | nt
CC(CC(=O)Nc1cccc(S(=O)(=O)N2CCCCC2)c1)c1ccccc1 (stereo not drawn) | 13 | -3 | 11 | -1 | 40* | 23 | nt
C#CCOCCOCCOCCNc1nc(N2CCOCC2)nc(N2CCN(C(=O)[C@H](CCC(=O)O)n3cc(C(N)CC(C)C)nn3)CC2)n1 (stereo partly drawn) | nt | 3 | nt | 2 | nt | nt | nt
O=C(C1=NN(c2ccccc2)C2C(=O)N(c3ccccc3)C(=O)C12)c1ccccc1 (stereo not drawn) | 24 | 13 | -6 | 2 | 0 | nt | nt
COC(=O)c1cc(C(=O)OCC(=O)NCc2ccc3c(c2)OCO3)cc([N+](=O)[O-])c1 | 32 | -7 | 2 | -8 | 1 | nt | nt
CC(C)OC(=O)c1ccc2nc3ccccc3nc2c1 | 6 | 2 | 64* | -5 | -1 | nt | nt | APOBEC3G confirm=-2;UDG A3G counter=2
CCN1CCN(c2nc(C)nc3c2sc(=S)n3C)CC1 | 0 | 3 | 46* | -9 | 4 | nt | nt | APOBEC3G confirm=45*
Cc1cccc(CS(=O)(=O)c2ncc(Cl)c(C(=O)Nc3c(C)cccc3C)n2)c1 | 36 | 1 | 1 | 4 | 0 | nt | nt
O=[N+]([O-])c1cccc(/C=N/n2c(C3CCCCC3)n[nH]c2=S)c1 | -1 | 2 | 9 | -1 | -7 | nt | nt
COC(=O)c1ccc2ccn(CC(=O)NC(C)C)c2c1 | -11 | 4 | 13 | 4 | 74* | 70* | -2
Cc1cc(NS(=O)(=O)c2ccccc2)ccc1NS(=O)(=O)c1ccccc1 | 5 | 3 | nt | -1 | nt | nt | nt
Cc1ccc2c(c1)[C@H]1[C@H](CO2)[C@H](c2ccccc2)[C@]2(C)C(=O)Nc3ccc(Cl)cc3C(=O)N12 | 33 | -10 | -4 | 0 | -4 | nt | nt
Cc1c(C(=O)OC(C)C(C)C[N+](C)(C)C)oc2ccccc12 (stereo not drawn) | -12 | 4 | 24 | 9 | 83* | 81* | -3
CCN1CCN(c2ccc(S(=O)(=O)N3CCCCC3)cc2NC(=O)/C=C/c2ccc(F)cc2)CC1 | 7 | 0 | 22 | -2 | 61* | 64* | 0
Cc1ccc2ncccc2c1NS(=O)(=O)c1ccccc1 | -5 | 3 | 27 | 9 | 43* | 13 | nt
Cc1cc(-c2n[nH]c(=S)n2/N=C/c2cccc([N+](=O)[O-])c2)n[nH]1 | -5 | -7 | 65* | -2 | -2 | nt | nt | APOBEC3G confirm=73*;UDG A3G counter=-2
COC(=O)[C@]12C[C@H](CC(=O)NCc3ccc(C)o3)C(=O)N(Cc3cccc4ccccc34)C1=C[C@H](C(C)(C)C)O[C@@H]2C | nt | -8 | nt | -4 | nt | nt | nt
